This note sets out measurements from PubChem BioAssay AID504329 (Southern Research Specialized Biocontainment Screening …, 2011).

Each structure is given as a SMILES string. “And” between values parts separate entries of the source, which are not always exact repeats. Equal values may be shown once. Out of some 340,000 compounds screened, about 1,000 (0.29%) were called active. The list is a sample of the results. Potency and affinity values are given separately. Values without a mark were called inactive. Cut-off read from the data, not from the text of the source: inconclusive = inhibition above about 27% without an active follow-up result; inactive = below that.

A short description of this assay: NS1A inhibition, H1N1 influenza, cell based functional assay (AID 504329). The settings on record: percent inhibition, at 12.5 µM, stronger effect = higher value.
On to `O=C(CCc1nnc(COc2ccccc2)o1)NCCc1cccs1`, for which the inhibition was -7.18%.

With `FC(F)(F)c1ccc(Cl)c(-n2c(-c3cc(C4CC4)[nH]n3)n[nH]c2=S)c1`, the inhibition is 8.02%.

As for `CC(CC(=O)OCC(=O)NC1CCS(=O)(=O)C1)c1ccccc1` (centres undefined), the inhibition is 4%.

For `CC(=O)N(Cc1cccs1)Cc1cc2ccc(C)c(C)c2nc1Cl`, the inhibition was -4.22%.

For `Cc1nc(Nc2nc3ccccc3o2)nc(C)c1C`, the inhibition was 5%.

Take `Cc1cc(C)nc(Nc2nc3ccccc3o2)n1`: the inhibition is -16.8%.

In the case of `Cc1ccc2oc(Nc3nc(C)cc(C)n3)nc2c1`, the inhibition is -7.76%.

Turning to `Cc1ccc2oc(Nc3nc(C)c(C)c(C)n3)nc2c1`, the inhibition is -16.7%.

Regarding `CCCSc1nc2cc(C)c(C)cc2n1CC(C)O` (centres undefined), the inhibition is -12.9%.

With `Cc1ccc(C(=O)Nc2cccc(C(F)(F)F)c2)cc1NC(=O)c1c[nH]c2cc(C(F)(F)F)ccc2c1=O`, the inhibition was -5.49%.

On to `CC(C)N(C(=O)CN1C(=O)NC2(CCCCCC2)C1=O)C(C)C`, for which the inhibition was -2.18%.

In the case of `Cc1cccc(C)c1NC(=O)c1sccc1SCC#N`, the inhibition was -4.84%.

Turning to `C[n+]1c2cc(N)ccc2cc2ccc(N)cc21`, the inhibition was -0.44% and -3.15%.

`CC[n+]1c(-c2ccccc2)c2cc(N)ccc2c2ccc(N)cc21`: the inhibition is 7.81%.

With `Cc1ccc2c(c1)c1c3n2CCN(C(=O)CN2CCN(C)CC2)C3CCC1` (centres undefined), the inhibition is 7.29%.

As for `Cc1ccc2c(c1)c1c3n2CCN(C(=O)CCl)C3CCC1` (centres undefined), the inhibition is 1.19%.

Consider `COc1ccc(Nc2nc(N)nc(CSC(=S)N3CCN(C)CC3)n2)cc1`, for which the inhibition is -7.34%.

Take `CN(C)c1ccc(C2Nc3cccc4cccc(c34)N2)cc1`: the inhibition was 1.96%.

As for `Cc1ccc(N=Nc2ccc(O)cc2)c(Br)c1`, the inhibition is 10.2%.

Turning to `CN(C)c1ccc(N=Nc2ccc(S(N)(=O)=O)cc2)cc1`, the inhibition was 12.4%.

Take `CN(C)c1cccc2cccc(N(C)C)c12`: the inhibition is 11.8%.

Regarding `Cc1ccc(S(=O)(=O)NCCSc2ncccn2)cc1`, the inhibition is 2.89%.

On to `C=CCNC(=S)/C(=C(/[O-])c1ccc([N+](=O)[O-])cc1)[n+]1ccccc1`, for which the inhibition is -7.17%.

For the molecule `COc1ccc(C(=O)COC(=O)CCn2nnc(-c3cccc(O)c3OC)n2)cc1`, the inhibition was -2.1%.

As for `CC1CCN(C2=C(NS(=O)(=O)c3ccc(Cl)cc3)C(=O)c3ccccc3C2=O)CC1`, the inhibition was -3.44%.

With `CC1CCCN(C2=C(NS(=O)(=O)c3ccc(Br)cc3)C(=O)c3ccccc3C2=O)C1` (centres undefined), the inhibition is 27.1%.

Turning to `CN1CCN(C2=C(NS(=O)(=O)c3ccccc3)C(=O)c3ccccc3C2=O)CC1`, the inhibition is -2.49%.

With `NC(=O)C1CCN(C2=C(NS(=O)(=O)c3ccccc3)C(=O)c3ccccc3C2=O)CC1`, the inhibition is 24.5%.

For `CC(=O)Nc1ccc(S(=O)(=O)NC2=C(N3CCN(c4ccc(F)cc4)CC3)C(=O)c3ccccc3C2=O)cc1`, the inhibition was 27.2%.

Take `CN(C(=O)c1cccs1)c1ccc(OCC(=O)N2CCC(C(N)=O)CC2)cc1`: the inhibition is -3.1%.

For `CCOC(=O)C(C#N)=C1CCN(Cc2ccccc2)CC1`, the inhibition is -28.1%.

In the case of `CCOC(=O)/C(C#N)=C1\C(=O)N(Cc2ccccc2)c2ccccc21`, the inhibition was 13.1%.

`O=C(N/N=C/c1cn(-c2ccccc2)nc1-c1cccnc1)c1ccccc1`: the inhibition was -7.1%.

As for `O=C(c1ccc2ccccc2n1)N1CCN(c2ccccc2)CC1`, the inhibition was -4.44%.

Consider `COc1ccc(NC2=NC3(CCCCC3)N=C(N)N2)cc1`, for which the inhibition is -15.4%.

In the case of `Cc1ccc(NC(=O)c2ccc(Nc3c([N+](=O)[O-])cc([N+](=O)[O-])cc3[N+](=O)[O-])cc2)cc1`, the inhibition is 2.68%.

As to `COc1ccc(Nc2ccc3c(c2)=NC2(CCCCC2)[N+]=3[O-])cc1`, the inhibition was 26.2%.

Consider `CC(=O)c1ccc(Nc2c([N+](=O)[O-])ccc3nonc23)cc1`, for which the inhibition is 6.86%.

For `COC(=O)C1=C(c2cccc(OC)c2OC)C[C@@H]2CC[C@H]1N2C(=O)NCCS(C)=O` (some centres undefined), the inhibition is -8.82%.

As to `CC1Cc2ccccc2N1C(=O)COC(=O)c1ccc(Cl)c(S(=O)(=O)N2CCOCC2)c1` (centres undefined), the inhibition was 9.33%.

Consider `COC(=O)c1nnn(-c2cccc(Cl)c2)c1C(=O)OC`, for which the inhibition was -5.37%.

Regarding `O=C(CN(Cc1ccc(F)cc1)C(=O)CCC(=O)Nc1nccs1)NCC1CCCO1` (centres undefined), the inhibition is -15.5%.

For the molecule `O=C(Nc1cccc(-n2cnnn2)c1)c1ccc(C(F)(F)F)cc1`, the inhibition was -1.71%.

As for `Cc1ccc(S(=O)(=O)c2nc(N3CCOCC3)sc2Cl)cc1`, the inhibition is -3.55%.

On to `CC(=O)Nc1ccc(N2N=C(C)C(N=Nc3ccccc3)C2=O)cc1` (centres undefined), for which the inhibition is 22.2%.

On to `CC1=NN(c2ccccc2)C(=O)C1N=Nc1ccc(S(N)(=O)=O)cc1` (centres undefined), for which the inhibition was 1.05%.

Regarding `CC1=NN(c2ccccc2)C(=O)C1N=Nc1cccc(O)c1` (centres undefined), the inhibition is 0.04%.

For the molecule `CC1=NN(c2ccccc2)C(=O)C1N=Nc1ccccc1` (centres undefined), the inhibition was -6.95%.

Take `COc1ccc(N2CCN(c3nc4c(C)cccn4c(=O)c3C=C(C#N)C#N)CC2)cc1`: the inhibition is -22.9%.

In the case of `O=C(NNC(=O)c1cccs1)c1ccncc1`, the inhibition is -2.62%.

`COc1ccc([C@H]2CC(=O)C=C(c3cccc4c3sc3ccccc34)C2)cc1OC`: the inhibition was 7.03%.

In the case of `Nc1nc(NC(=O)c2ccccc2)nn1-c1ccccc1`, the inhibition was -6.76%.

Turning to `Nc1nc(NC(=O)c2ccco2)nn1-c1ccccc1`, the inhibition is 5.18%.

Take `CCCc1cc(N2CCCC(C(=O)NCC)C2)n2ncnc2n1` (centres undefined): the inhibition was -10%.

On to `NC(=O)C1(N2CCCCC2)CCN(c2ccc3nnc(-c4ccccc4)n3n2)CC1`, for which the inhibition was -13.3%.

Take `Cc1cc2ccccn2c1C(=O)c1cccc([N+](=O)[O-])c1`: the inhibition is 4.98%.

As for `COC(=O)c1cc(C(=O)c2c(C)cc3ccccn23)cc([N+](=O)[O-])c1`, the inhibition was 16.9%.

Regarding `O=C(NCCC1=CCCCC1)C(=O)NCCc1ccc(Cl)cc1`, the inhibition was 1.14%.

Consider `C=CC[C@@H](CC(=O)N[C@@H](CO)Cc1ccccc1)C(=O)N[C@H](C)COC(=O)[C@@H](CC=C)Cc1ccc(F)cc1`, for which the inhibition is -3.08%.
